Test results published in PubChem BioAssay.
Activity calls are given as the source filed them.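 Rule for the calls, unless noted: active = compound raises insulin release from rat beta cells at 5 mM glucose, no numeric limit stated; inactive = the rest.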

Assays:
[1] = stimulators of insulin release from INS-1E, primary screen, cell-based, 5 mM glucose, NPC library (AID 1117329); settings: rat INS-1E insulin secretion, at 10 µM, stronger effect = higher value
[2] = growth inhibition of GSK3B-pretreated HCT116 cells – cell-based, CellTiter-Glo, 0.2 to 20 µM (AID 1117336;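 active = compounds lowering colon cancer cell viability after pretreatment blocking the GSK3B kinase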); settings: HCT116 viability after GSK3B inhibitor, at 20 µM, stronger effect = higher value
[3] = inhibition of endothelial tube formation, primary screen, imaging, VEGF stimulated, CD31 staining, tube area, NPC library (AID 1117340;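 active = compound that reduces growth-factor-driven endothelial tube area in a mixed cell culture, no cutoff stated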); settings: VEGF-stimulated ADSC/ECFC co-culture, at 10 µM, stronger effect = higher value
[4] = glucagon-like peptide 1 release enhancers, primary assay, NCI-H716 cell line, NPC library (AID 1117341;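 active = compound raises GLP1 secretion from the human gut endocrine cells, with no numeric limit stated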); settings: NCI-H716 cells, at 10 µM, stronger effect = higher value
[5] = HCT116 colon cancer cell growth inhibition, primary screen, CellTiter-Glo luminescence, NPC library (AID 1117342;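 active = compounds that lower survival of HCT116 colon cancer cells in the luminescence readout, no numeric limit stated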); settings: at 20 µM (top of the series)
[6] = CellTiter-Glo luminescent readout of SW480 viability loss, NPC library primary (AID 1117343;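 active = compounds that lower viability of the colon cancer cells in the luminescence readout, with no numeric limit stated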); settings: CellTiter-Glo luminescence; at 20 µM (top of the series)
[7] = decreased DLD-1 cellular survival, CellTiter-Glo luminescent readout, NPC compound collection, primary HTS (AID 1117346;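 active = compounds that lower survival of DLD-1 colon cancer cells in the luminescence readout, no cutoff given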); settings: DLD-1 viability, CellTiter-Glo luminescence; at 20 µM (top of the series)
[8] = molecular target: 6-phosphogluconate dehydrogenase, decarboxylating (Homo sapiens) (UniProt P52209); test: 6PGD enzyme inhibitors, primary screen, biochemical, human, recombinant enzyme, NADPH absorbance (AID 1159550;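 active = at least 20% inhibition of 6-phosphogluconate dehydrogenase activity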); settings: recombinant 6PGD, NADPH absorbance 341 nm; at 10 µM; stronger effect = higher value
Sequence of 6-phosphogluconate dehydrogenase, decarboxylating (Homo sapiens) (P52209 whole entry, looked up): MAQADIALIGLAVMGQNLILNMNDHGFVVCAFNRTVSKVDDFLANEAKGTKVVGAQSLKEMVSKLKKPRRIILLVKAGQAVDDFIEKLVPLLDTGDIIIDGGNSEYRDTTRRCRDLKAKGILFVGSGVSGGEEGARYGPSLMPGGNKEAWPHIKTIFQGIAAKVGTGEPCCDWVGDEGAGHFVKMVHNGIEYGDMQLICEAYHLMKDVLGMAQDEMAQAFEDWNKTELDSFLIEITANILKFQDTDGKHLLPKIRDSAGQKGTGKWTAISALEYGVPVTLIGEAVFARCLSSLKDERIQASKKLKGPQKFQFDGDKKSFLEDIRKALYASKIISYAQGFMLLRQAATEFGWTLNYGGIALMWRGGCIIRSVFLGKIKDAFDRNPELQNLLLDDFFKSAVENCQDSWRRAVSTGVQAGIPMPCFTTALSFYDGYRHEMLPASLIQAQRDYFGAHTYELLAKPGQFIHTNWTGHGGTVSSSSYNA

[9] = differential killing of epithelial or mesenchymal cells, primary screen, imaging, PC-3E GFP, TEM4-18 mCherry, co-culture (AID 1345086;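 active = compounds killing one labelled cell type while sparing the other, by normalised counts and ratio limits, not self-fluorescent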;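 for all read-outs here: cells exposed to compound for 72 h before imaging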;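 for red/green cell ratio (normalised): normalised mesenchymal count divided by normalised epithelial count so high means epithelial killing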); settings: imaging cell counts, at 1 µM; for red/green cell ratio (normalised): actives lie on both sides, counts scaled to control wells, 1 = unselective
[10] = measured here: epithelial PC-3E GFP cell survival
[11] = measured here: mesenchymal TEM4-18 mCherry cell survival

Compound | insulin secretion stimulation [1] | viability decrease [2] | tube area decrease [3] | GLP1 secretion stimulation [4] | inhibition of viability [5] | viability decrease (inhibition) [6] | viability decrease (inhibition) [7] | inhibition [8] | red/green cell ratio (normalised) [9] | normalised cell number [9, 10] | normalised cell number [9, 11]
CCC(Cc1c(I)cc(I)c(N)c1I)C(=O)O (stereo not drawn) | 0.8% (inactive) | -70.8% (inactive) | 4% (inactive) | 1.8% (inactive) | 7.7% (inactive) | 18.6% (inactive) | -5.3% (inactive) | -0.317% (inactive) | 1.11 (inactive) | 1.2 | 1.33
COc1cc2c3cc1Oc1cc(ccc1O)C[C@@H]1c4c(cc(OC)c(O)c4Oc4ccc(cc4)C[C@@H]3N(C)CC2)CC[N+]1(C)C | -0.3% (inactive) | -3% (inactive) | 13.9% (inactive) | -1.7% (inactive) | -1.93% (inactive) | 5.3% (inactive) | -2.9% (inactive) | 0.384% (inactive) | 0.97 (inactive) | 1.08 | 1.05
NC(=O)NC1NC(=O)NC1=O (stereo not drawn) | -2.3% (inactive) | -10.1% (inactive) | 1.2% (inactive) | -1.2% (inactive) | 8% (inactive) | 0.3% (inactive) | -6.65% (inactive) | 4.15% (inactive) | 1.05 (inactive) | 1.06 | 1.11
C=CCSCC1Nc2cc(Cl)c(S(N)(=O)=O)cc2S(=O)(=O)N1 (stereo not drawn) | -0.2% (inactive) | -11% (inactive) | -0.7% (inactive) | 0.1% (inactive) | 3.27% (inactive) | -6.2% (inactive) | 1.8% (inactive) | 5.8% (inactive) | 1.09 (inactive) | 1.09 | 1.19
O=C1C(=O)c2ccccc2C(O)=C1C1CCC(c2ccc(Cl)cc2)CC1 (stereo not drawn) | 1.1% (inactive) | 96.3% (active) | 69.9% (active) | 1.4% (inactive) | 97.1% (active) | 144% (active) | 99% (active) | 5.16% (inactive) | 0.91 (inactive) | 1.07 | 0.98
O=C1c2ccccc2C(=O)C1c1ccccc1 | -1.2% (inactive) | -5.45% (inactive) | -11% (inactive) | 2.1% (inactive) | -1% (inactive) | 1.3% (inactive) | -4.85% (inactive) | 8.94% (inactive) | 1.05 (inactive) | 1.09 | 1.15
CC(N)C(=O)OC(C)(C)Cc1ccc(Cl)cc1 (stereo not drawn) | 4.8% (inactive) | 7.1% (inactive) | -6.7% (inactive) | 5.8% (inactive) | 50% (active) | 13.1% (inactive) | 20.6% (inactive) | -7.62% (inactive) | 1.21 (inactive) | 0.96 | 1.16
CC1(C)S[C@@H]2[C@H](NC(=O)C(C(=O)O)c3ccccc3)C(=O)N2[C@H]1C(=O)O (stereo partly drawn) | -0.6% (inactive) | -17.4% (inactive) | -10.8% (inactive) | -0.3% (inactive) | -4.4% (inactive) | -13% (inactive) | -17.8% (inactive) | -9.55% (inactive) | 1.24 (inactive) | 0.99 | 1.23
Nc1ncnc2nc[nH]c12 | -0.3% (inactive) | -4.6% (inactive) | -30.5% (inactive) | -1.7% (inactive) | -30.2% (inactive) | -59.6% (inactive) | -23.8% (inactive) | 2.63% (inactive) | 1.1 (inactive) | 1.11 | 1.22
CO[C@]12C[C@@H](COC(=O)c3cncc(Br)c3)CN(C)[C@@H]1Cc1cn(C)c3cccc2c13 | 8.2% (inactive) | 8.4% (inactive) | 0.8% (inactive) | 7.1% (inactive) | 43.7% (inactive) | 76.9% (active) | 23.6% (inactive) | 6.31% (inactive) | 1.03 (inactive) | 0.95 | 0.99
Cc1ccsc1/C=C/C1=NCCCN1C | 0.2% (inactive) | -25.2% (inactive) | -9.8% (inactive) | -0.1% (inactive) | 39.5% (inactive) | 90.9% (active) | 87.6% (active) | 5.11% (inactive) | 1.28 (inactive) | 1.08 | 1.38
CO[C@@]1(NC(=O)C(C(=O)O)c2ccc(O)cc2)C(=O)N2C(C(=O)O)=C(CSc3nnnn3C)CO[C@@H]21 (stereo partly drawn) | -0.4% (inactive) | 23.9% (inactive) | 10.2% (inactive) | 1.3% (inactive) | 2.9% (inactive) | 25.1% (inactive) | -26% (inactive) | 3.95% (inactive) | 0.93 (inactive) | 1.2 | 1.11
Nc1ccc(C(=O)Oc2ccccc2)c(O)c1 | 0.9% (inactive) | -26.7% (inactive) | 4.5% (inactive) | 0.7% (inactive) | 3% (inactive) | -17.2% (inactive) | 17.2% (inactive) | -7.23% (inactive) | 1.06 (inactive) | 0.61 | 0.65
CC(C)NNC(=O)c1ccncc1 | -2.5% (inactive) | -3.15% (inactive) | 5.7% (inactive) | 0.4% (inactive) | 4.9% (inactive) | 34.8% (inactive) | 7.6% (inactive) | -0.838% (inactive) | 0.73 (inactive) | 1.3 | 0.95
OCc1ccccc1O | -0.1% (inactive) | -7.2% (inactive) | 19.2% (inactive) | -0.3% (inactive) | -6.03% (inactive) | -5.8% (inactive) | -17.8% (inactive) | -10.9% (inactive) | 1.09 (inactive) | 0.88 | 0.96
CCCCCCc1ccc(O)cc1O | 9.8% (inactive) | 65.4% (active) | 30.7% (inactive) | 4.2% (inactive) | 41.8% (inactive) | 84.1% (active) | 56.2% (active) | -8.5% (inactive) | 0.84 (inactive) | 1.14 | 0.96
O=C(O)c1ccccc1C(=O)Nc1ccc(S(=O)(=O)Nc2nccs2)cc1 | -2.1% (inactive) | -13.1% (inactive) | 3.3% (inactive) | 1.4% (inactive) | -16.3% (inactive) | 20.3% (inactive) | -5.15% (inactive) | 5.34% (inactive) | 1 (inactive) | 1.18 | 1.17
Cc1ccc(C(=O)c2ccc(CC(=O)O)n2C)cc1 | 0.4% (inactive) | -13.7% (inactive) | -2.5% (inactive) | 3.1% (inactive) | -3.2% (inactive) | -14.3% (inactive) | 4.3% (inactive) | 9.71% (inactive) | 0.9 (inactive) | 1.11 | 1
NC(N)=NCCN1CCCCCCC1 | -1.2% (inactive) | 1.25% (inactive) | 3.7% (inactive) | -0.1% (inactive) | 30% (inactive) | -11.2% (inactive) | 23.4% (inactive) | 10.5% (inactive) | 1.06 (inactive) | 1.17 | 1.23
CCOC(N)=O | 0.8% (inactive) | -12.6% (inactive) | 14.2% (inactive) | -2.3% (inactive) | 3.77% (inactive) | 5.1% (inactive) | -11.6% (inactive) | -22.6% (inactive) | 1.16 (inactive) | 0.95 | 1.1
CCN(CC)CCOC(=O)C(Cc1cccc2ccccc12)CC1CCCO1 (stereo not drawn) | 7.9% (inactive) | -120% (inactive) | -1.6% (inactive) | 8.3% (active) | 26.1% (inactive) | 37.7% (inactive) | 2.6% (inactive) | -4.35% (inactive) | 1.07 (inactive) | 0.99 | 1.06
O=C1c2cccc(O)c2C(=O)c2c(O)cccc21 | -2.2% (inactive) | 21.4% (inactive) | 6% (inactive) | 0% (inactive) | 21.9% (inactive) | 52.4% (active) | 9.7% (inactive) | -6.73% (inactive) | 1.24 (inactive) | 1.22 | 1.51
CCOC(=O)c1ccc(N)cc1 | -1% (inactive) | 5.65% (inactive) | 4% (inactive) | -0.6% (inactive) | 7.6% (inactive) | 87.8% (active) | 18.2% (inactive) | -17.7% (inactive) | 1.23 (inactive) | 1.07 | 1.31
O=c1[nH]cnc2nc[nH]c12 | 0.7% (inactive) | -11% (inactive) | -3.2% (inactive) | 0.7% (inactive) | -26.8% (inactive) | -73% (inactive) | -26.4% (inactive) | 4.21% (inactive) | 1.25 (inactive) | 0.95 | 1.18
C=Cc1c(C)c2cc3[nH]c(cc4nc(cc5nc(cc1[nH]2)C(C)=C5CCC(=O)O)C(CCC(=O)O)=C4C)c(C)c3C=C | -1.6% (inactive) | 37.8% (inactive) | -597% (inactive) | 117% (active) | 73.5% (active) | 120% (active) | 93% (active) | 16.8% (inactive) | 1.18 (inactive) | 0.8 | 0.95
CC(C(=O)O)c1ccc2c(c1)[nH]c1ccc(Cl)cc12 (stereo not drawn) | 0.1% (inactive) | 6.1% (inactive) | 17.9% (inactive) | 4.6% (inactive) | 1.67% (inactive) | 36% (inactive) | 14.1% (inactive) | -6.34% (inactive) | 1.13 (inactive) | 1.37 | 1.54
Cc1cc(C(C)(C)C)c(O)c(C(C)(C)C)c1 | -0.6% (inactive) | -7.15% (inactive) | -2.9% (inactive) | 14.2% (inactive) | 10.4% (inactive) | 3.9% (inactive) | -5.5% (inactive) | 14.6% (inactive) | 0.93 (inactive) | 1.01 | 0.94
O=C(O)c1ccc(S(=O)(=O)N(Cl)Cl)cc1 | 1.2% (inactive) | -8.9% (inactive) | -29.4% (inactive) | 0% (inactive) | 8.13% (inactive) | 16.9% (inactive) | -6.9% (inactive) | 13.4% (inactive) | 0.95 (inactive) | 1.13 | 1.08
